Source: PubChem BioAssay (NCI)
About 83,000 compounds went through this panel and 20% of them were active in at least one assay; those are over-represented in the sample as a whole.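 Treatment: one concentration, 48 hours, 96-well format. Scoring: percent growth, with anything below 10 considered active.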 A number with no mark means an inactive call. The source made the active and inactive calls.

How the values were obtained:
Assay in all cases: NCI-60 one-dose screen, 48 h (100 = growth as untreated, 0 = no growth, -100 = all killed)
Conditions in all cases: 10 µM unless noted
NCI-H23 lung = system: NCI-H23 lung
NCI-H226 lung = system: NCI-H226 lung
NCI-H322M lung = system: NCI-H322M lung
HOP-62 NSCLC = system: HOP-62 NSCLC
NCI-H460 lung = system: NCI-H460 lung
HOP-92 NSCLC = system: HOP-92 NSCLC
NCI-H522 lung = system: NCI-H522 lung
A549/ATCC NSCLC = system: A549/ATCC NSCLC
786-0 renal = system: 786-0 renal
COLO 205 colon = system: COLO 205 colon

Row | Structure (SMILES) | growth (NCI-H23 lung) | growth (NCI-H226 lung) | growth (NCI-H322M lung) | growth (HOP-62 NSCLC) | growth (NCI-H460 lung) | growth (HOP-92 NSCLC) | growth (NCI-H522 lung) | growth (A549/ATCC NSCLC) | growth (786-0 renal) | growth (COLO 205 colon)
1 | CCCCCCCCCCCCCC1=NCC[N+]1(CCO)Cc1ccccc1 (stereo not given) | -67% (active) | -30.2% (active) | -6.75% (active) | -82.6% (active) | -81.3% (active) | -73.1% (active) | -82.6% (active) | -68.8% (active) | -80.5% (active) | -75.5% (active)
2 | S=C(Nc1ccccc1)c1ccccn1 | 87.5% | 94.7% | 101% | 75.2% | 100% | 84.6% | 74.4% | 91.7% | 96.5% | 67.9%
3 | C#CCN(CCCOc1ccc(Cl)cc1Cl)CCCSC(=O)CCCCCN1/C(=C\C=C2/CCCC(/C=C/C3=[N+](CCCCCC(=O)[O-])c4ccccc4C3(C)C)=C2Cl)C(C)(C)c2ccccc21 | 45.3% | -10.9% (active) | 83.7% | 30.7% | 11.8% | 13.7% | -10.3% (active) | 66% | 25.4% | 32.8%
4 | COC(=O)CCc1n(Cc2ccc3ccccc3c2)c2ccccc2[n+]1Cc1ccc2ccccc2c1 | -7.39% (active) | 17.7% | 36.6% | 19% | 6.29% (active) | -34.4% (active) | -29.4% (active) | 38.3% | 15.4% | -57.3% (active)
5 | N#Cc1c(-c2ccc(Cl)cc2)cc(-c2cc3ccccc3o2)nc1SCC(=O)c1ccc(Cl)cc1 | 91.7% | 102% | 104% | 91.4% | 107% | 83.7% | 97.5% | 111% | 97.2% | 106%
6 | COC(=O)/C=C1\SC(=Nc2ccc(F)cc2)N(CCc2c[nH]c3ccccc23)C1=O | 85.3% | 91.2% | 101% | 104% | 104% | 106% | 68.3% | 79% | 104% | 126%
7 | COC(=O)c1cncc(C(=O)Nc2ccc(-n3cnc4ccccc43)cc2)c1 | 102% | 89.6% | 95.6% | 94.8% | 96.9% | 86.7% | 84% | 94.4% | 105% | 106%
8 | Cc1nccc2c3ccc(OCc4cn(-c5ccc(Br)cc5)nn4)cc3n(CC(C)C)c12 | 40.1% | 58.1% | 90.6% | 65.8% | 44.3% | 16.4% | 26.5% | 41.1% | 28.5% | 15.1%
9 | C[C@@H]1C(=O)[C@@H]2C[C@@H](O)[C@@H](O)C[C@]2(C)[C@H]2CC[C@@]3(C)C(=C12)CC[C@@H]3[C@@](C)(O)[C@H](O)CCC(C)(C)O | 103% | 99.5% | 95.2% | 91% | 105% | 97.5% | 89% | 92.8% | 100% | 117%
10 | CCc1ccc(OCc2ccccc2C(=O)Nc2ccc3nc(C)cc(N)c3c2)cc1 | -73.2% (active) | -45.8% (active) | -92.9% (active) | -78.6% (active) | -67.6% (active) | -87.2% (active) | -84.5% (active) | -73.6% (active) | -88.9% (active) | -79% (active)
11 | CN(CCC#N)C(=O)Nc1ccccc1 | 101% | 106% | 107% | 98.8% | 112% | 114% | 79.8% | 101% | 101% | 112%
12 | O=C(CSC(=S)N1CCCCC1)Nc1ccccc1 | 97.4% | 94.5% | 101% | 100% | 104% | 99.6% | 82.3% | 87.9% | 97% | 112%
13 | O=C1Nc2ccc(Br)cc2/C1=N\N=C/c1cn(Cc2ccccc2)c2ccccc12 | 94.4% | 80.5% | 84% | 97.2% | 51.9% | 106% | 83.9% | 91% | 103% | 114%
14 | COC(=O)c1nc(-c2ccccc2)oc1S(=O)(=O)n1nc(-c2ccccc2)cc1N | 90.4% | 105% | 90.7% | 101% | 100% | 72.1% | 44.3% | 102% | 87.3% | -8.05% (active)
15 | Cc1nn(-c2ccc(-c3ccc(OC(F)(F)F)cc3)cc2)c2nc(-c3ccccc3)nc(N)c12 | 97.7% | 88.4% | 86.4% | 95.8% | 83.2% | 66.4% | 83.7% | 85.2% | 93.8% | 121%
16 | Nc1c(C(=O)Nc2ccccn2)sc2nc3c(cc12)CCCCC3 | 29.9% | 77% | 52.6% | 40.2% | 6.46% (active) | 67.5% | 2.61% (active) | 20.9% | 27.6% | 6.18% (active)
17 | COc1cc([C@H](C)c2ccc3ccccc3c2)cc(OC)c1OC | 30.1% | 68.2% | 55.9% | 36.7% | 8.84% (active) | 66.3% | 10.1% | 24.6% | 39.6% | -3.69% (active)
18 | CCCn1c(N)c(C(N)=O)sc1=S | 105% | 103% | 101% | 98.9% | 114% | 89.5% | 94.5% | 112% | 103% | 118%
19 | COc1ccc(NC(=O)c2sc3nc(C)c(C(C)=O)cc3c2N)cc1 | 98.1% | 95.9% | 95.5% | 99.1% | 96% | 94.6% | 75.2% | 84% | 91.4% | 103%
20 | C=C(C)[C@@H]1CC[C@]2(C(=O)O)CC[C@]3(C)[C@H](CC[C@@H]4[C@@]5(C)C[C@@H](CC#Cc6ccc(Cl)cc6)C(=O)C(C)(C)[C@@H]5CC[C@]43C)[C@@H]12 | 28.5% | 40.2% | 55.6% | 54.7% | 34.8% | 67.9% | 12.6% | 31.3% | 60.5% | 53.8%
21 | Cc1cccc(C)c1NC(=O)CN(CC(C)C)CC(O)COc1ccccc1 (stereo not given) | 86% | 94.9% | 97.7% | 90% | 111% | 91.4% | 82.3% | 90.6% | 78.6% | 100%
22 | COc1cc(C2=NN(c3ccccc3)C(c3cccc(Nc4ccnc5cc(C(F)(F)F)ccc45)c3)C2)cc(OC)c1OC (stereo not given) | 79.1% | 83.6% | 85.6% | 88.8% | 96.2% | 73.4% | 76.4% | 86.5% | 101% | 86.7%
23 | Cc1[nH]c(N=Nc2ccccc2)nc1N=Nc1ccccc1 | 36.3% | 12.7% | 39% | 36.5% | 16.2% | 40.3% | -17.5% (active) | 27% | 6.21% (active) | 17.2%
24 | CCN(CC)c1ccc2c(c1)Oc1nc(N)c(C#N)c(N)c1C2Sc1ccc(OC)cc1 (stereo not given) | -25.8% (active) | 5.34% (active) | 97.6% | 35.9% | -18.3% (active) | 88.3% | -61.9% (active) | 72.8% | 0.244% (active) | -60% (active)
25 | CCOC(=O)c1sc(/N=C2\NC(=O)/C(=C/c3ccc(N4CCN(C)CC4)cc3)S2)nc1C | 99.3% | 99.7% | 97.6% | 105% | 109% | 108% | 77.4% | 89.6% | 87% | 109%
26 | CN1CCN(S(=O)(=O)O[C@@H]2C(=O)N(c3cc4c5ccccc5ccc4c4ccccc34)[C@H]2c2ccc(F)cn2)CC1 | 90.6% | 91.2% | 87.4% | 86.6% | 98% | 65.3% | 70.3% | 83.4% | 79.8% | 96.7%
27 | CC(=O)Oc1c2c(nc3c1c1ccccc1n3Cc1ccccc1)-c1ccccc1C2 | 72% | 85.9% | 92.2% | 79.7% | 98.2% | 90.5% | 51% | 85.7% | 91.8% | 97.9%
